Screening data: PubChem, National Center for Advancing Translational Sciences (NCATS)
NS1 function inh = qHTS Assay for Inhibitors of Influenza NS1 Protein Function. Potency, µM (series often up to 46.1 µM). actives 0.4% (n = 270,000); further: actives are rising curves; nearly all actives have a fitted effect of over 50% in size
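Recovery from NS1-induced slow growth read by OD600 in budding yeast switched to galactose assay medium (pH 6.0, -URA) at 1:100 dilution. Compound 23 nl per well; the matching strain lacking NS1 serves as control.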
AMA1-RON2 inh = qHTS for Inhibitors of AMA1-RON; Towards Development of Antimalarial Drug Lead: Primary Screen. Plasmodium falciparum AMA1 (3D7) - RON2 peptide interaction. AlphaScreen AMA1-biotinylated RON2 peptide binding. Potency, µM (titrated, usually from 58.2 µM), hits mostly inhibitors. actives 0.2% (n = 360,000). AID 720542, 2013; active means well fitted inhibition curve with a large enough effect; inconclusive means small, poorly fitted or top-dose-only effect; inactive means no such curve, though single readings can be large or run the other way; further: nearly all actives have a fitted effect of over 45% in size
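AMA1 (3D7) with his tag at 25 nM final met compounds first, then biotinylated RON2 peptide at 25 nM; detection used donor plus acceptor beads, 10 µg/mL apiece, read by AlphaScreen after 30 min at room temperature.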
SARS PLpro yeast-1 = qHTS of Yeast-based Assay for SARS-CoV PLP; actives 0.19% (n = 330,000); Potency, µM (highest dose often 32.9 µM), usual class: activators; AID 485353, 2010; S. cerevisiae expressing SARS-CoV PLpro, growth rescue; further: nearly all actives have a fitted effect of over 55% in size
SARS PLpro yeast-2 = qHTS of Yeast-based Assay for SARS-CoV PLP: Hit Validation; shares compounds with SARS PLpro yeast-1; yeast expressing SARS-CoV PLpro, growth phenotype rescue; calls only; actives 19% (n = 1,000); AID 652038, 2013; call rule not given here
Numbers stand for hits; . = inactive; ? = inconclusive; / = no result given; + = active, no number; [ ] = another dose, or the depositor's remark. Hits are enriched below; roughly 0.65% of the tested compounds scored in any of these assays. Unless noted, the call rests on the fitted dose curve.

SMILES	NS1 function inh	AMA1-RON2 inh	SARS PLpro yeast-1	SARS PLpro yeast-2
S=C(Nc1ccc(Oc2ccccc2)cc1)NC1CCCCC1	.	.	.	/
COc1ccc(NC(=O)CN2CCOCC2)cc1S(=O)(=O)N1CCCCC1	/	.	?	.
Cc1ccc([N+](=O)[O-])cc1NC(=O)C(C)NS(=O)(=O)c1ccc(F)cc1 (configuration not stated)	.	.	.	/
Cc1c(F)cccc1NS(=O)(=O)c1ccc2c(c1)c(C)cc(=O)n2C	.	.	.	/
COc1cccc(CNC(=O)CN2C(=O)COc3ccc(S(=O)(=O)N4CCOCC4)cc32)c1	.	.	.	/
COc1ccc(OCCCC(=O)NCCc2ccc(OC)c(OC)c2)cc1	.	.	.	/
CCOC(=O)C1CCN(C(=O)COC(=O)CN(C)S(=O)(=O)c2ccc(NC(C)=O)cc2)CC1	/	.	/	/
COc1ccccc1S(=O)(=O)Cc1ccc(C(=O)NCc2ccccc2)o1	.	.	.	/
O=C(N/N=C/c1c(O)n(Cc2ccc(F)cc2)c(=O)[nH]c1=O)c1ccccc1O	?	.	11µM	.
Nc1cc(Cl)nc(N/N=C/c2c(O)ccc3ccccc23)n1	.	.	2.51µM	.
CCC(C)NC(=O)CSc1nnc(-c2ccc(OC)c(OC)c2)c(-c2ccc(OC)c(OC)c2)n1 (configuration not stated)	.	.	.	/
COc1cc(/C=C2\SC(c3ccc(C)cc3)=NC2=O)cc(OC)c1O	.	.	.	/
Cc1cc(C)nc(N2CCCC(C(=O)NCCc3ccc(F)cc3)C2)n1 (configuration not stated)	.	.	?	+
CCCC(C(=O)O)N1C(=O)/C(=C/c2cccn2C)SC1=S (configuration not stated)	?	.	?	.
Cc1ccccc1NCc1ccc(O)c2ncccc12	.	.	?	+
CCOc1ccc(NC(=O)c2cccnc2SC)cc1	/	.	.	/
CC1=C(C(N)=O)C(c2ccccc2F)n2nc(CCCO)nc2N1 (configuration not stated)	.	.	.	/
O=c1[nH]c(=O)n(Cc2ccccc2)c(O)c1/C=N/NCCO	.	.	.	/
Nc1ncnc(N)c1N=Nc1ccccc1	.	.	.	/
O=C1OCCN1C(=O)[C@H]1[C@H](c2ccc(Cl)cc2)C(c2ccccc2)=NN1c1ccccc1	/	.	.	/
Oc1ccccc1/C=N/Nc1ncc(Br)cn1	.	.	?	.
NS(=O)(=O)c1ccc(CCNc2ccccc2[N+](=O)[O-])cc1	.	.	.	/
COc1ccc(C(=O)NCC2(c3ccccc3)CCCC2)c(OC)c1	.	.	.	/
COc1ccc(OC)c(-c2cc(C(F)(F)F)c3c(n2)sc2c(O)cc(=O)[nH]c23)c1	.	.	.	/
CC(C)(C)NC(=O)NC(=O)CN1C(=O)NC(c2ccccc2)(c2ccccc2)C1=O	?	.	.	/
SMILES	NS1 function inh	AMA1-RON2 inh	SARS PLpro yeast-1	SARS PLpro yeast-2
COc1ccc2oc(C(=O)OCC(=O)NC(=O)c3ccccc3)c(C)c2c1	.	.	.	/
CN(CC(=O)Nc1c(Cl)cccc1Cl)C(=O)c1ccccc1SCC(=O)N1CCCC1	.	.	.	/
O=C(O)C1CC(=O)N(CCc2ccc(F)cc2)C1 (configuration not stated)	.	.	.	/
CN(C)CCCN(C(=O)c1ccc(S(=O)(=O)N2CCCCCC2)cc1)c1nc2ccc(F)cc2s1	.	.	?	.
CCCNC(=O)COC(=O)/C(C#N)=C/c1cc(C)n(CCC)c1C	/	.	.	/
Cc1cc(-c2n[nH]c(=S)n2CC(C)C)cs1	.	.	?	+
CNc1nc(NCc2ccc(C)cc2C)c2sccc2n1	/	.	/	/
COC(=O)c1cc(OC)c(OC)cc1NCC(=O)Nc1ccc(C)cc1	.	.	4.5µM	.
O=C(NNC(=O)c1cc(Cl)ccc1O)c1ccc(NS(=O)(=O)c2cccs2)cc1	/	.	?	?
CCOC(=O)C1=C(CNCc2ccc(C)cc2)NC(=O)NC1c1cc(C)ccc1C (configuration not stated)	.	.	?	.
CCN1CCc2c(sc(NC(=O)Nc3ccc(Cl)c(Cl)c3)c2C(N)=O)C1	.	.	?	.
COC(=O)c1ccc(NC(=S)NC2c3ccccc3CC2O)cc1 (configuration not stated)	.	.	.	/
Cc1ccc(C(=O)N2CCCC2)cc1S(=O)(=O)Nc1ccccc1	.	.	.	/
CCCCCCCC(=O)N/N=C(\C)c1ccc(N)cc1	/	/	.	/
O=C(CCCOc1ccc(Cl)cc1Cl)N/N=C/c1ccccc1O	.	.	?	.
O=C(NCc1ccc(CNC(=O)c2ccco2)cc1)c1ccco1	.	.	?	.
CC(C)Cn1c(-c2csc(C(C)C)c2)n[nH]c1=S	.	.	.	/
COc1ccc(C2OC(=O)c3ccccc3S2)cc1 (configuration not stated)	.	.	?	.
CCCNC(=O)CCCCn1c(=S)[nH]c2c([nH]c3ccc(OC)cc32)c1=O	/	.	.	/
CCc1noc(C)c1C(=O)N1CCN(S(=O)(=O)c2cccs2)CC1	/	.	.	/
COc1cccc(NC(=O)C2(C)CCN2Cc2ccc3ccccc3c2)c1 (configuration not stated)	/	.	/	/
Cc1ncc(CO)c(/C=N/NC(=S)Nc2ccc(F)cc2)c1O	.	.[11.6 µM]	5.6µM	.
O=C1CCN(Cc2cccnc2)CCN1[C@H](CO)Cc1ccccc1	.	.	.	/
CC(C)(C)c1nnc(N/N=C/c2cc(Br)ccc2O)n(N)c1=O	.	.	/	.
Cc1onc(-c2ccccc2)c1C(=O)NC(=S)NNC(=O)c1ccncc1	.	.	13µM	.
SMILES	NS1 function inh	AMA1-RON2 inh	SARS PLpro yeast-1	SARS PLpro yeast-2
COc1ccc(S(=O)(=O)N2CCCCC2)cc1NS(=O)(=O)c1ccccc1F	/	.	.	/
O=C(Nc1nnc(-c2ccncc2)o1)c1ccc(Br)s1	/	.	.	/
O=C(N/N=C/c1ccccc1[N+](=O)[O-])c1cnccn1	.	.	.	/
O=S(=O)(c1ccc2ccccc2c1)N1CCN(c2ccc(O)cc2)CC1	/	.	.	/
COc1ccc(C(=O)Nc2ccc(S(=O)(=O)N3CCCCC3)cc2)cc1OC	.	.	.	/
c1cc2c(cc1[C@H]1OC[C@H]3[C@@H]1CO[C@H]3c1ccc3c(c1)OCO3)OCO2	/	.	?	.
CS(=O)(=O)Nc1ccccc1C(=O)Nc1ccccc1C(=O)N1CCCC1	.	.	.	/
CN1C(=O)c2ccc(NC(=O)c3ccc(N4CCCCC4)c([N+](=O)[O-])c3)cc2C1=O	.	.	14µM	.
Nc1nonc1-n1nnc(C(=O)N/N=C/c2cccc(F)c2)c1CN1CCCCCC1	/	.	/	/
CN(C)c1ccc(-c2ccnc3c2CC(C)(C(=O)Nc2ccc(F)c(Cl)c2)O3)cc1 (configuration not stated)	/	.	/	/
Cc1nn(Cc2ccccc2)c(C)c1/C=N/NC(=O)CNc1cccc(C(F)(F)F)c1	.	.	11µM	.
O=S(=O)(Nc1cccnc1)c1cccc2cccnc12	.	/	/	/
CCN(CC)c1ccc(/C=N/NC(=O)Cc2cccs2)c(O)c1	.	.[11.6 µM]	5µM	.
